Measured values from PubChem BioAssay (EPA / NIEHS).
“And” between values parts separate entries of the source, which are not always exact repeats. Equal values may be shown once. Where a structure was tested more than once in an assay, its records may differ in their call. The source made the active and inactive calls. How the source made its calls: active means hit-call score of the fitted dose curve at least 0.9, where 1 is the maximum; inactive means score below 0.9.

How the values were obtained:
Settings in all cases: mRNA level, 48 h; actives raise or lower the signal
[1] = read-out: Protein phosphatase 2A (PPP2R4), PTPA (gene 5524); assay: LTEA_HepaRG_PPP2R4: Life Technologies and Expression Analysis (LTEA) Assay for Protein phosphatase 2A (PPP2R4) using HepaRG (AID 2283522)
Method in brief: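 Gene-expression endpoint in HepaRG hepatic cells: 48 h treatment across eight half-log concentrations up to 100 uM in 0.5% DMSO. PPP2R4 mRNA by qRT-PCR, normalized to three endogenous control genes.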

[2] = read-out: Phosphatase and tensin (PTEN), PTEN (gene 5728); assay: LTEA_HepaRG_PTEN: Life Technologies and Expression Analysis (LTEA) Assay for Phosphatase and tensin (PTEN) using HepaRG (AID 2283523)
Method in brief: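 Differentiated human HepaRG cells, plated 48 h then switched to serum-free induction medium, were exposed in duplicate for 48 h to eight half-log concentrations up to 100 uM in 0.5% DMSO. PTEN mRNA measured by TaqMan qRT-PCR, normalized to ACTB/GAPDH/POLR2A, bidirectional fit versus DMSO.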

[3] = read-out: solute carrier (SLC22A1), SLC22A1 (gene 6580); assay: LTEA_HepaRG_SLC22A1: Life Technologies and Expression Analysis (LTEA) Assay for solute carrier (SLC22A1) using HepaRG (AID 2283524)
Method in brief: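 Human HepaRG cells were plated 48 h, switched to serum-free induction medium, then exposed in duplicate for 48 h to 8-point half-log series from 100 uM in 0.5% DMSO. SLC22A1 mRNA measured by qRT-PCR, normalized to ACTB/GAPDH/POLR2A, fitted bidirectionally versus DMSO.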

[4] = read-out: Pyruvate Dehydrogenase Kinase 4 (PDK4), PDK4 (gene 5166); assay: LTEA_HepaRG_PDK4: Life Technologies and Expression Analysis (LTEA) Assay for Pyruvate Dehydrogenase Kinase 4 (PDK4) using HepaRG (AID 2283525)
Method in brief: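 Differentiated human HepaRG cells, pre-cultured 48 h, were exposed in duplicate for 48 h in serum-free induction medium to eight half-log concentrations up to 100 uM in 0.5% DMSO. PDK4 mRNA was quantified by qRT-PCR, normalized to ACTB, GAPDH and POLR2A, bidirectional fitting versus DMSO.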

[5] = read-out: NAD(P)H dehydrogenase [quinone] 1 (NQO1), NQO1 (gene 1728); assay: LTEA_HepaRG_NQO1: Life Technologies and Expression Analysis (LTEA) Assay for NAD(P)H dehydrogenase [quinone] 1 (NQO1) using HepaRG (AID 2283526)
Method in brief: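 Human HepaRG hepatic cells received chemicals for 48 h in serum-free induction medium with 0.5% DMSO, up to 100 uM. Expression was assessed by TaqMan qRT-PCR against housekeeping controls and fitted bidirectionally against DMSO.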

[6] = read-out: Nuclear factor erythroid 2-related factor 2 (Homo sapiens) (UniProt Q16236); assay: LTEA_HepaRG_NFE2L2: Life Technologies and Expression Analysis (LTEA) Assay for Nuclear factor erythroid 2-related factor 2 (NFE2L2) Transcription Factor using HepaRG (AID 2283527)
Method in brief: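 Differentiated human HepaRG cells in serum-free induction medium were exposed for 48 h to eight concentrations (top 100 uM, half-log dilutions, 0.5% DMSO), in duplicate. NFE2L2 mRNA was quantified by TaqMan qRT-PCR, normalized to ACTB, GAPDH and POLR2A, with bidirectional fitting versus DMSO.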

[7] = read-out: succinate dehydrogenase complex iron sulfur subunit B (SDHB), SDHB (gene 6390); assay: LTEA_HepaRG_SDHB: Life Technologies and Expression Analysis (LTEA) Assay for succinate dehydrogenase complex iron sulfur subunit B (SDHB) using HepaRG (AID 2283528)
Method in brief: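 HepaRG cells (~100,000/well, plated 48 h) exposed in duplicate for 48 h in serum-free induction medium to 8-point half-log series from 100 uM in 0.5% DMSO; mRNA by qRT-PCR normalised to ACTB, GAPDH, POLR2A; bidirectional fit versus DMSO.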

[8] = read-out: Signal transducer and activator of transcription 3 (Homo sapiens) (UniProt P40763); assay: LTEA_HepaRG_STAT3: Life Technologies and Expression Analysis (LTEA) Assay for Signal transducer and activator of transcription (STAT3) using HepaRG (AID 2283529)
Method in brief: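 Differentiated human HepaRG cells in serum-free induction medium were exposed in duplicate for 48 h to eight half-log concentrations up to 100 uM in 0.5% DMSO. STAT3 mRNA was quantified by TaqMan qRT-PCR, normalized to ACTB, GAPDH and POLR2A, and fitted bidirectionally against DMSO.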

[9] = read-out: solute carrier (SLCO1B1), SLCO1B1 (gene 10599); assay: LTEA_HepaRG_SLCO1B1: Life Technologies and Expression Analysis (LTEA) Assay for solute carrier (SLCO1B1) using HepaRG (AID 2283530)
Method in brief: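 Human HepaRG cultures treated for 48 h with an eight-concentration half-log series topping at 100 uM; SLCO1B1 measured by qRT-PCR and fitted bidirectionally relative to DMSO.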

[10] = read-out: sulfotransferase 2A1 (SULT2A1), SULT2A1 (gene 6822); assay: LTEA_HepaRG_SULT2A1: Life Technologies and Expression Analysis (LTEA) Assay for sulfotransferase 2A1 (SULT2A1) using HepaRG (AID 2283531)
Method in brief: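 Gene-expression endpoint in a human liver cell line: SULT2A1 mRNA change after 48 h chemical treatment, curves fitted in both directions relative to 0.5% DMSO vehicle. Concentrations spanned eight half-log steps from 100 uM.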

[11] = read-out: Transforming Growth Factor (TGFA), TGFA (gene 7039); assay: LTEA_HepaRG_TGFA: Life Technologies and Expression Analysis (LTEA) Assay for Transforming Growth Factor (TGFA) using HepaRG (AID 2283532)
Method in brief: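 Differentiated human HepaRG cells, plated 48 h then switched to serum-free induction medium, were exposed in duplicate for 48 h to 8-point half-log series from 100 uM in 0.5% DMSO. TGFA mRNA measured by qRT-PCR, normalized to ACTB/GAPDH/POLR2A, bidirectional fit versus DMSO.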

[12] = read-out: Transforming Growth Factor (TGFB1), TGFB1 (gene 7040); assay: LTEA_HepaRG_TGFB1: Life Technologies and Expression Analysis (LTEA) Assay for Transforming Growth Factor (TGFB1) Transporter using HepaRG (AID 2283533)
Method in brief: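 Eight-point concentration-response (max 100 uM, half-log) in HepaRG under serum-free induction conditions, 48 h. TGFB1 mRNA by qRT-PCR, housekeeping-normalized.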

TIMP1, TIMP1 (gene 7076) = assay: LTEA_HepaRG_TIMP1: Life Technologies and Expression Analysis (LTEA) Assay for TIMP1 using HepaRG (AID 2283534)
Method in brief: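 TIMP1 induction or repression in HepaRG cells after 48 h chemical exposure (eight concentrations, highest 100 uM), assessed by normalized qRT-PCR with bidirectional fitting to DMSO controls.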

[13] = read-out: Tumor necrosis factor receptor 1 (TNFRSF1A), TNFRSF1A (gene 7132); assay: LTEA_HepaRG_TNFRSF1A: Life Technologies and Expression Analysis (LTEA) Assay for Tumor necrosis factor receptor 1 (TNFRSF1A) using HepaRG (AID 2283535)
Method in brief: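 Assay uses 48 h chemical treatment of differentiated HepaRG monolayers, tested in duplicate at eight concentrations from 100 uM downward in 0.5% DMSO. mRNA is normalized to ACTB, GAPDH and POLR2A, with induction or suppression fitted relative to vehicle.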

[14] = read-out: Thyroid Hormone Responsive (THRSP), THRSP (gene 7069); assay: LTEA_HepaRG_THRSP: Life Technologies and Expression Analysis (LTEA) Assay for Thyroid Hormone Responsive (THRSP) using HepaRG (AID 2283536)
Method in brief: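 Differentiated human HepaRG cells were exposed in duplicate for 48 h in serum-free induction medium to eight concentrations (top 100 uM, half-log steps, 0.5% DMSO). Expression was quantified by TaqMan qRT-PCR, normalized to ACTB, GAPDH and POLR2A, with bidirectional fitting against DMSO.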

[15] = read-out: UDP glucuronosyltransferase (UGT1A1), UGT1A1 (gene 54658); assay: LTEA_HepaRG_UGT1A1: Life Technologies and Expression Analysis (LTEA) Assay for UDP glucuronosyltransferase (UGT1A1) using HepaRG (AID 2283538)
Method in brief: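 Human liver HepaRG cultures receive test chemical for 48 h, up to 100 uM in 0.5% DMSO, with phenobarbital induction controls. UGT1A1 mRNA is measured by qRT-PCR and normalized to ACTB, GAPDH and POLR2A.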

[16] = read-out: UDP glucuronosyltransferase (UGT1A6), UGT1A6 (gene 54578); assay: LTEA_HepaRG_UGT1A6: Life Technologies and Expression Analysis (LTEA) Assay for UDP glucuronosyltransferase (UGT1A6) using HepaRG (AID 2283539)
Method in brief: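 Measures mRNA change in HepaRG hepatic cells exposed 48 h to chemicals (eight-point, maximum 100 uM, 0.5% DMSO vehicle) in serum-free induction medium. Expression normalized to endogenous controls; DMSO served as negative control and baseline.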

[17] = read-out: X-box binding protein 1 (XBP1), XBP1 (gene 7494); assay: LTEA_HepaRG_XBP1: Life Technologies and Expression Analysis (LTEA) Assay for X-box binding protein 1 (XBP1) using HepaRG (AID 2283540)
Method in brief: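 Eight concentrations (half-log, highest 100 uM, 0.5% DMSO) tested in duplicate on HepaRG cells over 48 h in serum-free induction medium; qRT-PCR of XBP1 normalised to ACTB, GAPDH, POLR2A.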

[18] = read-out: Cellular tumor antigen p53 (Homo sapiens) (UniProt P04637); assay: LTEA_HepaRG_TP53: Life Technologies and Expression Analysis (LTEA) Assay for Tumor Protein P53 (TP53) using HepaRG (AID 2283537)
Method in brief: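 Differentiated HepaRG cells in serum-free induction medium exposed 48 h in duplicate to 8 half-log concentrations, top 100 uM, 0.5% DMSO. TP53 mRNA by TaqMan qRT-PCR (Fluidigm), normalized to ACTB, GAPDH, POLR2A; fitted bidirectionally versus DMSO.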

Measured: AC50

Chain of Signal transducer and activator of transcription 3 (Homo sapiens) (P40763 whole entry, looked up): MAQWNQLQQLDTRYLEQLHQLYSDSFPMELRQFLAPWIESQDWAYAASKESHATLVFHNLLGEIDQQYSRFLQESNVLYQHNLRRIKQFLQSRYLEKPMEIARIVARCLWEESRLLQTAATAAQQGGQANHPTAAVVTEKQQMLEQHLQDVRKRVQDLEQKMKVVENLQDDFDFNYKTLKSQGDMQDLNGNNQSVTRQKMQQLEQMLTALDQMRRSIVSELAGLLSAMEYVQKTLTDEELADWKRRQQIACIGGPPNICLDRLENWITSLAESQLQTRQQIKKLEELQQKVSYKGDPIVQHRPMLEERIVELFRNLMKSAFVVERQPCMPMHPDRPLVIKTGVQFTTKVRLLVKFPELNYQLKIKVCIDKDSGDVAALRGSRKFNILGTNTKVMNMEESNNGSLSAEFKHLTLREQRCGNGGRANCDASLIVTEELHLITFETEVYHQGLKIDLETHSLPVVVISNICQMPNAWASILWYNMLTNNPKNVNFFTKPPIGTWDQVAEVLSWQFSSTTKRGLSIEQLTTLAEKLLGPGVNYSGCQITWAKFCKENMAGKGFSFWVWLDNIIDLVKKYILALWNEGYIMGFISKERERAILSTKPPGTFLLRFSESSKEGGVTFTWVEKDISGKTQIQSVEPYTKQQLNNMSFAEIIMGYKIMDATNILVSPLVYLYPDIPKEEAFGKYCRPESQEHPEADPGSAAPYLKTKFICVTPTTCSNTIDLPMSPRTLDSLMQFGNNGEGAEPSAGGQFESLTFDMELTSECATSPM
Chain of Nuclear factor erythroid 2-related factor 2 (Homo sapiens) (Q16236 whole entry, looked up): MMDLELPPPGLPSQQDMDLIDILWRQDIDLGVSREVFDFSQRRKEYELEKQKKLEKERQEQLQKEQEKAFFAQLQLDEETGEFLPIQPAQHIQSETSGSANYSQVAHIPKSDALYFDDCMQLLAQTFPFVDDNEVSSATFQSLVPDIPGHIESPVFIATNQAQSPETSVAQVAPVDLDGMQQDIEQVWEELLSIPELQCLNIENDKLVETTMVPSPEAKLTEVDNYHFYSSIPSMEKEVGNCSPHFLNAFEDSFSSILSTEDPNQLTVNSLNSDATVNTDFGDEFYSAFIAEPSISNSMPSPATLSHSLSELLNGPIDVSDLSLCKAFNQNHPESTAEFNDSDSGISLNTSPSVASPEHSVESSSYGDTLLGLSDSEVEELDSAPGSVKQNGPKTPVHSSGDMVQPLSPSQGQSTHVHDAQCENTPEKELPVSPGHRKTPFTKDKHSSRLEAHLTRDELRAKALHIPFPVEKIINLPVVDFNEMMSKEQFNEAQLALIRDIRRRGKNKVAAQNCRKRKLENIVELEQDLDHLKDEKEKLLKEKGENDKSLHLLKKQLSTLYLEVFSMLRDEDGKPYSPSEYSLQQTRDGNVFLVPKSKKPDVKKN
Chain of Cellular tumor antigen p53 (Homo sapiens) (P04637 whole entry, looked up): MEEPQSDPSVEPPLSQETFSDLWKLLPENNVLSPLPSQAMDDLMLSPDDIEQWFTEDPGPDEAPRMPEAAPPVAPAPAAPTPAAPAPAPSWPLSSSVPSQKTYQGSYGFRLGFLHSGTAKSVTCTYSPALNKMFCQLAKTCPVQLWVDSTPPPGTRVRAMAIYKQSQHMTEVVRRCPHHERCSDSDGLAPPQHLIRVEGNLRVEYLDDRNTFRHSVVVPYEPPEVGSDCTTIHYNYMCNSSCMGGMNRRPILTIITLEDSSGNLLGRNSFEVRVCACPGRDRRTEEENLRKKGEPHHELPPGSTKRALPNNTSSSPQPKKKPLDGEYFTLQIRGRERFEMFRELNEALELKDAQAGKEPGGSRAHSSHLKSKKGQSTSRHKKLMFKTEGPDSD

CCCN(CCC)c1c([N+](=O)[O-])cc(S(N)(=O)=O)cc1[N+](=O)[O-]
inactive: [1] | [3] | [5] | [6] | [9] | [11] | [12] | TIMP1, TIMP1 (gene 7076) | [13] | [14] | [16] | [17]
active: [1] 72 µM | [2] 93.1 µM and 75.5 µM and 76.5 µM | [3] 57 µM | [4] 92.7 µM and 50 µM and 83.9 µM | [6] 79.3 µM and 79.5 µM | [7] 96.3 µM and 50 µM and 84.4 µM | [8] 94 µM and 50 µM and 77 µM | [10] 92.1 µM and 76.9 µM and 81 µM | [12] 93.9 µM | TIMP1, TIMP1 (gene 7076) 93.9 µM | [13] 82.1 µM | [15] 7.17 µM and 86.5 µM and 89.5 µM | [16] 79.1 µM and 78.9 µM | [17] 96.7 µM and 79.1 µM

CCNc1nc(Cl)nc(NCC)n1
active: [15] 3.7 µM
inactive: all other assays above
